“And” between values parts separate entries of the source, which are not always exact repeats. Identical values can stand only once. Inconclusive results are not listed. The source made the active and inactive calls. Calls follow the shape of the dose curve; as a rule, active = well fitted curve in the direction sought with a large enough effect; inconclusive = small, poorly fitted or top-dose-only effect, or another doubt; inactive = no such curve, though single readings can be large; an effect the other way counts as inactive or inconclusive.
Tests used:
[1] = tested on: Zika virus NS2B-NS3 protease (linked construct); experiment: Primary screen NINDS Rhodamine qHTS for Zika virus inhibitors (AID 1347160); also: nearly all actives have a fitted effect of over 55% in size; also: potency is read from the fitted curve at half-maximal effect
How it was run: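 In 10 mM Tris-HCl pH 8.0 containing 0.01% Tween 20, linked NS2B-NS3 protease (25 nM final) is exposed to test compounds for 15 min. Cleavage of 1.5 microM Rhodamine110 substrate is tracked by fluorescence over 15 min.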

[2] = Vero cells viability qHTS for Zika virus inhibitors (AID 1347167)
How it was run: (§1)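 Counter-screen for cytotoxicity of hits from NS2B-NS3 protease qHTS. Overnight-attached cells (2.5 x 10^5 cells/mL, DMEM/4% FBS) were dosed in titration, incubated 24 to 48 hours, then assayed by CellTiter Glo.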

[3] = HepG2 cells viability qHTS for Zika virus inhibitors (AID 1347168)
How it was run: as §1

[4] = qHTS to identify inhibitors of the type 1 interferon - major histocompatibility complex class I in skeletal muscle: primary screen against the NCATS LOPAC collection (AID 1347405);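 also: lytic HiBiT luminescence reporting HLA-B protein level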
How it was run: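 Immortalized human C25cl48 myoblasts with HiBiT knocked into endogenous HLA-B*08:01 were stimulated with 4.0 ng/ml IFN-beta and given compounds in a 7-point, 1:4.3 titration from 46 uM final; after 24 hrs, lytic HiBiT luminescence was read.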

[5] = qHTS for inhibitors of adenylyl cyclases using a fission yeast platform: a pilot screen against the NCATS LOPAC library (AID 1347410)
How it was run: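 Fission yeast qHTS: CHP2027 cells (AC9-GNAS-PDE4D2, fbp1-GFP), 5x10^6 cells/mL working density, EMM + His/Lys/Ura; LOPAC at up to 57 µM final; 18 h dark, 30C; GFP by laser cytometry. DPI positive control, DMSO vehicle.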

[6] = qHTS to identify inhibitors of the type 1 interferon - major histocompatibility complex class I in skeletal muscle: primary screen against the NCATS Mechanism Interrogation Plate v5.0 (MIPE) Libary (AID 1347411); also: nearly all actives have a fitted effect of over 65% in size
How it was run: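 Immortalized human C25cl48 myoblasts with HiBit knocked into endogenous HLA-B*08:01 were stimulated with 4.0 ng/ml IFN-beta and exposed to compounds (11-point 1:3 titration, top 46 uM final) for 24 hrs at 37 C; HiBiT lytic luminescence measured.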

[7] = biological target: Calcium and integrin-binding protein 1 (Homo sapiens) (UniProt Q99828); experiment: Validation qHTS for Identification of Calcium Integrin Binding protein 1 (CIB1) Competitor (AID 1508618)
Chain of Calcium and integrin-binding protein 1 (Homo sapiens) (Q99828 whole entry, looked up): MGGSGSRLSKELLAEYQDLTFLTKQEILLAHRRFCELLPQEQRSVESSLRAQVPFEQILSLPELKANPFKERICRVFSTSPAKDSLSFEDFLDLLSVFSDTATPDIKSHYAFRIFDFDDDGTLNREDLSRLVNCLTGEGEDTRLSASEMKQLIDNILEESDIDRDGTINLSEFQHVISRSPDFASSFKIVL
How it was run: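 CIB1-GST (1 uM final) incubated 15 min at room temperature with compounds (up to 114 uM), then FITC-labelled alphaIIb peptide (100 nM) added. FP read (Ex 480/Em 540) after 15 min, pH 7.4 buffer containing 5 mM CaCl2.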

[8] = biological target: Calcium and integrin-binding protein 1 (Homo sapiens) (UniProt Q99828); experiment: Primary qHTS for Identification of Calcium Integrin Binding Protein 1 (CIB1) Competitor (AID 1508620);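 also: GST tagged CIB1 binding a fluorescein labelled alphaIIb integrin peptide tracer; top concentration of the series differs between compounds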
How it was run: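 Fluorescence polarization competition: CIB1-GST (1 uM final) preincubated with compound 15 min at room temperature, then FITC-labeled alphaIIb peptide (100 nM final) added for another 15 min. Polarization read at Ex 480/Em 540.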

[9] = qHTS to identify inhibitors of the type 1 interferon - major histocompatibility complex class I in skeletal muscle: primary screen against the NCATS Pharmaceutical Collection (AID 1347407);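 also: luminescence of HiBiT knocked into endogenous HLA-B as interferon-induced MHC class I level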
How it was run: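 Luminescence from HiBiT-tagged endogenous HLA-B*08:01 served as the read-out of IFN-beta-induced MHC class I in CRISPR-engineered C25cl48 myoblasts. Cells received 4 ng/ml IFN-beta plus compound (high final 46 uM, […]) for 24 h.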

[10] = biological target: Protein phosphatase 1D (Homo sapiens) (UniProt O15297); experiment: RapidFire Mass Spectrometry qHTS Assay for Modulators of WT P53-Induced Phosphatase 1 (WIP1) (AID 1347424);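 also: amount of dephosphorylated VEPPL-S-QETFS peptide product formed by WIP1; series mostly up to about 63 µM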
Chain of Protein phosphatase 1D (Homo sapiens) (O15297 whole entry, looked up): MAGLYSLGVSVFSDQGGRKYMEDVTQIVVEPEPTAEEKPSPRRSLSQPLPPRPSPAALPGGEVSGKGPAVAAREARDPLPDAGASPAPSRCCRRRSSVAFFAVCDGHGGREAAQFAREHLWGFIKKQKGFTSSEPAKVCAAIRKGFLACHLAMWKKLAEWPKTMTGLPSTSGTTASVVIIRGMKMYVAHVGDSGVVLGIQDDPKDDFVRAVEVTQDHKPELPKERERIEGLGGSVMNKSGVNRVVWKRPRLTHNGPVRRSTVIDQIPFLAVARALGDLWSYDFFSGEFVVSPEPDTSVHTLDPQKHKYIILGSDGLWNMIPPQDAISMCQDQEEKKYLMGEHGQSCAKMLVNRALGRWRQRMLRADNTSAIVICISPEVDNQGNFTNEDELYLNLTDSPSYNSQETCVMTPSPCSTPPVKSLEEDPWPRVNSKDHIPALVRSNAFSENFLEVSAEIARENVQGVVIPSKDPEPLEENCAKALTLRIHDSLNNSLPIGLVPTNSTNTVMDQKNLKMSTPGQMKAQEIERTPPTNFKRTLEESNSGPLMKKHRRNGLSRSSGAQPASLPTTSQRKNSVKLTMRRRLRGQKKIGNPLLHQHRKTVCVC
How it was run: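 WIP1 (10 nM final) was preincubated 1 h at room temperature with compounds in Tris-HCl pH 7.5, 30 mM MgCl2, TCEP, EGTA, BSA; 2 uM VEPPL-pS-QETFS phosphopeptide was added for 5 min, quenched with formic acid, and dephosphorylated product quantified by RapidFire MS.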

[11] = biological target: Protein phosphatase 1D (Homo sapiens) (UniProt O15297); experiment: Rhodamine-PBP qHTS Assay for Modulators of WT P53-Induced Phosphatase 1 (WIP1) (AID 1347425)
How it was run: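 The read-out is the change in Rhodamine-PBP fluorescence (f1 - f0, ex 525/em 598 nm) as Pi is released, read each minute for 11 min. Final reaction: 5 nM WIP1, 10 uM phosphopeptide VEPPL-pS-QETFS, 10 uM Rh-PBP, 50 mM Tris-HCl pH 7.5, 30 mM MgCl2. Compound was preincubated with enzyme for 1 hour at room temperature.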

[12] = Primary qHTS for inhibitors of La Crosse Virus (LACV) - induced cell death in SH-SY5Y cells (AID 1508616);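 also: top concentration of the series differs between compounds; higher means more rescue of cells from virus-induced death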
How it was run: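 Luminescent ATP readout (ATPLite 1step, 5 min room temperature) measured rescue from LACV-induced death after 6 days of infection at 0.01 MOI; normalized to infected DMSO wells and uninfected DMSO wells.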

[13] = Confirmatory screen NINDS Rhodamine qHTS for Zika virus inhibitors (AID 1347161); also: nearly all actives have a fitted effect of over 60% in size; also: potency is read from the fitted curve at half-maximal effect
How it was run: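 Rhodamine110-peptide cleavage (1.5 µM substrate) by 25 nM linked NS2B-NS3 enzyme at pH 8.0 (Tris, Tween 20), after 15 min RT preincubation with compounds; 15-min fluorescence change normalized to controls and Hill-fitted.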

[14] = tested on: Zika virus NS2B-NS3 protease (linked); experiment: 384 well plate NINDS AMC confirmatory qHTS for Zika virus inhibitors (AID 1347163); also: nearly all actives have a fitted effect of over 50% in size; also: potency is read from the fitted curve at half-maximal effect
How it was run: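 Linked protease 5/30/60 nM final; cpds up to 1 mM final, ~15 min preinc. Substrate Ac-VKTGKR-AMC 30 microM final. RT, dark, 25 min; FI ex 355/em 460; normalized to no-enzyme/no-inhibitor ctrls.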

[15] = tested on: Zika virus NS2B-NS3 protease (linked construct); experiment: 384 well plate NINDS Rhodamine confirmatory qHTS for Zika virus inhibitors (AID 1347164);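 also: fluorescence from protease cleavage of Ac-LKRR-rhodamine 110 substrate; nearly all actives have a fitted effect of over 65% in size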; also: potency is read from the fitted curve at half-maximal effect
How it was run: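 Enzyme (final 5/30/60 nM) + cpd (DMSO), ~15 min; add Ac-LKRR-Rd 10 microM final; 25 min RT, dark; FI ex 485/em 538; normalized to no-enzyme, no-inhibitor ctrls; aprotinin intraplate ctrl.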

[16] = Counterscreen qHTS for small molecule stabilizers of the endoplasmic reticulum resident proteome: GLuc-NoTag assay (AID 1508627);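 also: SH-SY5Y cells given compound then 100 nM thapsigargin to empty ER calcium; series mostly up to about 76 µM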
How it was run: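 SH-SY5Y cells stably expressing constitutively secreted GLuc (no SERCaMP tag) were pre-incubated 5 h, treated with compound for 19 h, then 100 nM thapsigargin for 4 h at 37C; medium GLuc read by coelenterazine luminescence.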

[17] = Confirmatory qHTS for small molecule stabilizers of the endoplasmic reticulum resident proteome: Secreted ER Calcium Modulated Protein (SERCaMP) assay (AID 1508628);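 also: SH-SY5Y cells given compound 16 h then thapsigargin 100 nM for 4 h; series mostly up to about 76 µM; nearly all actives have a fitted effect of over 40% in size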
How it was run: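 We seeded SH-SY5Y-GLuc-SERCaMP cells, added compounds (three concentrations in the primary run, eleven up to 76.6 uM in confirmation), incubated 16 h, depleted ER calcium with thapsigargin, and read luciferase 4 h later.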

[18] = Validation qHTS assay for inhibitors of Activation Induced Cytidine Deaminase (AID): UDG Counterscreen signal (AID 1347427)
How it was run: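 Counterscreen read of UDG activity (2 U/mL, 4/3x) in the FRET deamination format with AID (1 uM, 4/3x), DJC20/DJC23 substrates (250 nM, 4x), 4 h at room temperature. NaOH stop, fluorescence at 560 ex/665 em.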

[19] = biological target: Single-stranded DNA cytosine deaminase (Homo sapiens) (UniProt Q9GZX7); experiment: Validation qHTS assay for inhibitors of Activation Induced Cytidine Deaminase (AID): AID signal (AID 1347429)
Chain of Single-stranded DNA cytosine deaminase (Homo sapiens) (Q9GZX7 whole entry, looked up): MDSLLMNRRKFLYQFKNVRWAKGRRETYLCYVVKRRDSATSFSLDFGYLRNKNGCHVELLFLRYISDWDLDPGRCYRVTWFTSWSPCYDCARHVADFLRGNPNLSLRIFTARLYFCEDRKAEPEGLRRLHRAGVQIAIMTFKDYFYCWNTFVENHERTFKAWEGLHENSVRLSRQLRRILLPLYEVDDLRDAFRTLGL
How it was run: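 AID and UDG were combined and compounds added at final up to 114 uM, then DJC20/DJC23 FRET substrate was added for 4 hr at room temperature. NaOH was then added for 30 min before fluorescence was read at 540/590 nm.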

Measured: Potency

CN(C)C(=O)[C@H](O)[C@H](Cc1ccccc1)NC(=O)c1cc2cc(Cl)ccc2[nH]1
inactive: [1] | [2] | [3] | [4] | [5] | [6] | [7] | [8]

Clc1ccc(C(Cn2ccnc2)OCc2c(Cl)cccc2Cl)c(Cl)c1 (stereo not given)
inactive: [1] | [9] | [6] | [10] | [11] | [12] | [8]

CC(=O)NC[C@H]1CN(c2ccc(N3CCOCC3)c(F)c2)C(=O)O1
inactive: [1] | [4] | [5] | [6]

CN(C)c1ccc(O)c2c1C[C@H]1C[C@H]3[C@H](N(C)C)C(=O)C(C(N)=O)=C(O)[C@@]3(O)C(=O)C1=C2O
inactive: [2] | [3] | [9] | [6] | [10] | [11] | [12] | [8] | [16] | [17]
active: [13] 44.1 µM and 35 µM | [14] 141 µM | [15] 89.1 µM

COc1cc2c(cc1OC)C1CC(=O)C(CC(C)C)CN1CC2 (stereo not given)
inactive: [13] | [2] | [3] | [4] | [5] | [6] | [18] | [19] | [12] | [7] | [8]

O=c1c(O)c(-c2cc(O)c(O)c(O)c2)oc2cc(O)cc(O)c12
inactive: [4] | [5] | [6] | [18] | [19] | [12] | [7] | [8]
active: [13] 14.1 µM | [14] 158 µM | [15] 39.8 µM

O=C(OC1C[C@H]2CC[C@@H](C1)[N+]21CCCC1)C(O)(c1ccccc1)c1ccccc1 (stereo not given in full)
inactive: [1] | [9] | [10] | [11] | [12] | [8]

CC(C)c1nc(CN(C)C(=O)N[C@H](C(=O)N[C@@H](Cc2ccccc2)C[C@H](O)[C@H](Cc2ccccc2)NC(=O)OCc2cncs2)C(C)C)cs1
inactive: [1] | [9] | [10] | [11] | [12] | [8]

COc1ccc2cc([C@H](C)C(=O)O)ccc2c1
inactive: [1] | [4] | [5] | [6] | [10] | [18] | [19] | [12] | [7] | [8]

Oc1ccc(-c2nc(-c3ccc(F)cc3)c(-c3ccncc3)[nH]2)cc1
inactive: [13] | [2] | [3] | [5] | [6] | [18] | [19] | [12] | [7] | [8]

Cc1nccn1CC1CCc2c(c3ccccc3n2C)C1=O (stereo not given)
inactive: [1] | [9] | [10] | [11] | [12] | [8]

N[C@@H](Cc1cc(I)c(Oc2cc(I)c(O)c(I)c2)c(I)c1)C(=O)O
active: [1] 6.31 µM | [13] 9.67 µM and 12.6 µM | [15] 10 µM
inactive: [14] | [2] | [9] | [6] | [12] | [8]

Cc1cccc(CN2CCN(C(c3ccccc3)c3ccc(Cl)cc3)CC2)c1 (stereo not given)
inactive: [9] | [6] | [10] | [11] | [12] | [8]

CCOC(=O)C1=C(O)C(=O)N(Cc2ccccc2)C1
inactive: [4] | [5] | [6] | [7] | [8]

CC(C)Oc1ccc2c(=O)c(-c3ccccc3)coc2c1
inactive: [9] | [6] | [10] | [11] | [12] | [8]

COc1c2occc2cc2ccc(=O)oc12
inactive: [15] | [2] | [3] | [9] | [6] | [10] | [11] | [12] | [8]

COc1cc(OC)c(C(=O)CCCN2CCCC2)c(OC)c1
inactive: [9] | [6] | [10] | [11] | [12] | [8]

Nc1cc(C(Cl)=C(Cl)Cl)c(S(N)(=O)=O)cc1S(N)(=O)=O
inactive: [9] | [6] | [10] | [11] | [12] | [8]

Cc1cc(=O)oc2cc(O)ccc12
inactive: [9] | [6] | [10] | [11] | [12] | [8]

CC1Cc2ccccc2N1NC(=O)c1ccc(Cl)c(S(N)(=O)=O)c1 (stereo not given)
inactive: [9] | [6] | [10] | [11] | [12] | [8]

Cc1cccc(C#Cc2ccccc2)n1
inactive: [4] | [5] | [18] | [19] | [12] | [7] | [8]

CNC[C@H](O)c1ccc(O)c(O)c1
inactive: [4] | [9] | [5] | [6] | [10] | [18] | [19] | [12] | [7] | [8]

Cc1cc2cc3c(C)cc(=O)oc3c(C)c2o1
inactive: [9] | [6] | [10] | [11] | [12] | [8]

Cc1ccc(S(=O)(=O)NC(=O)NN2CC3CCCC3C2)cc1 (stereo not given)
inactive: [9] | [6] | [10] | [11] | [12] | [8]
